Our source for the outcome and AC50 values is PubChem BioAssay (EPA / NIEHS).

For orientation: AC50 means the concentration giving half of the maximal activity seen.

Inconclusive results are not listed. The source made the active and inactive calls. Rule for the calls: active = hit-call score of the fitted dose curve at least 0.9, where 1 is the maximum; inconclusive = response in the unintended direction; inactive = score below 0.9.

This test deals with Retinoic acid receptor RXR-alpha (Homo sapiens) (UniProt P19793). Briefly: ATG_RXRa_TRANS: Attagene TRANS-FACTORIAL HepG2 Assay for human Retinoid X Receptor alpha (RXRa) (AID 2283012). On the procedure: ATG_TRANS is a cell-based, multiplexed-readout assay that uses HepG2, a human liver cell line, with measurements taken at 24 hours after chemical dosing in a 24-well plate.ATG_RXRa_TRANS is one of 30 assay component(s) measured or calculated from the ATG_TRANS assay. It is designed to make measurements of mRNA induction, a form of inducible reporter, as detected with fluorescence intensity signals by Reverse transcription polymerase chain reaction (RT-PCR) and Capillary electrophoresis technology.Data from the assay component ATG_RXRa_TRANS was analyzed into 1 assay endpoint. This assay endpoint, ATG_RXRa_TRANS, was analyzed in the positive analysis fitting direction relative to DMSO as the negative control and baseline of activity. Using a type of inducible reporter, measures of mRNA for gain-of-signal activity can be used to understand the reporter gene at the transcription factor-level as they relate to the gene RXRA. Furthermore, this assay endpoint can be referred to as a primary readout, because this assay has produced multiple assay endpoints where this one serves a reporter gene function. To generalize the intended target to other relatable targets, this assay endpoint is annotated to the nuclear receptor intended target family, where the subfamily is non-steroidal.
Chain of Retinoic acid receptor RXR-alpha (Homo sapiens) (P19793 whole entry, looked up): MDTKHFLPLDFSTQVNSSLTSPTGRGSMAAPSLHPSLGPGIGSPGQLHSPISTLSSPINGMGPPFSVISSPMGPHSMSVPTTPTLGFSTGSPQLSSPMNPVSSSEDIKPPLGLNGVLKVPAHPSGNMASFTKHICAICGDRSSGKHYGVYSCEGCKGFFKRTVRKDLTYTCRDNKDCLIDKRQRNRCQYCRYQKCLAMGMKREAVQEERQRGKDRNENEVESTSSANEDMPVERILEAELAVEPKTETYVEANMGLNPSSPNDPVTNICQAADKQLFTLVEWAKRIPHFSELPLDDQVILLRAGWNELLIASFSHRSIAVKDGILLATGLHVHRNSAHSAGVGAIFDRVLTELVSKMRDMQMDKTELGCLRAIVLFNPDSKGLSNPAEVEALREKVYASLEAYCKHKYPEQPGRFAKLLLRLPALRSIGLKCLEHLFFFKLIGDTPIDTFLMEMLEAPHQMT
Human liver HepG2 cells are transiently transfected with multiple reporter transcription units (MRTUs) in 6-well plates using FuGene 6 reagent (Roche; 3 ml FuGene/1 mg DNA). The MRTU constructs are regulated by a cis-regulating element (promoter). […] A major difference between the CIS and TRANS system is that in CIS activities of endogenous TFs are measured, whereas the TRANS assay evaluates changes in activities of exogenous, chimeric NR-Gal4 proteins. […] At the end of 24 hour incubation, total RNA was isolated using TriZol reagent (Invitrogen). The isolated RNA is then reverse-transcribed using oligo(dT) primer and Mo-MLV reverse transcriptase (Invitrogen) with DNAse I (Ambion) treatment for 30 min. The one-tenth of the produced cDNA was amplified by PCR using Taq DNA polymerase (Invitrogen) and two reporter sequence-specific primers. The PCR products were fluorescently labeled by primer extension with 6-arboxyfluorescein (6-FAM) 5'-labeled reporter sequence-specific primer (2 min at 95 C, 20 s at 68 C and 10 min at 72 C) and these products were digested with 5U of HpaI (New England Biolabs) for 2h at 37 C. The fragments were purified using Qiaquick PCR columns (Qiagen), analyzed on an ABI 3130xL genetic analyzer (Applied Biosystems) with peak positions identified by using a set of X-rhodamine (ROX)-labeled MapMarker1000 molecular weight standards (BioVentures). The raw capillary electrophoresis data was processed using Attagraph software (Attagene).
Take `Nc1ccc(N)cc1`: the call was inactive.

As to `C[C@@H]1O[C@@H](O[C@H]2C[C@@H](O)[C@]3(CO)[C@H]4[C@H](O)C[C@]5(C)[C@@H](C6=CC(=O)OC6)CC[C@]5(O)[C@@H]4CC[C@]3(O)C2)[C@H](O)[C@H](O)[C@H]1O`, the molecule was classed as inactive.

Consider `O=S1(=O)OC(c2cc(Br)c(O)c(Br)c2)(c2cc(Br)c(O)c(Br)c2)c2ccccc21`, for which the outcome was inactive.

Regarding `CC(C)(C1CCC(O)CC1)C1CCC(O)CC1` (stereo not given), the molecule was called inactive.

For `CCCCN(CCCCO)N=O`, the result was inactive.

In the case of `ClCc1ccccc1CCl`, the AC50 was 57.4 µM (active).

For the molecule `COCC(=O)N(c1c(C)cccc1C)[C@H](C)C(=O)OC`, the molecule was called inactive.

Regarding `Cc1cc(-c2cc(C)c(N)c(C)c2)cc(C)c1N`, the molecule was called inactive.

For `[F][Sn]([c]1ccccc1)([c]1ccccc1)[c]1ccccc1`, the AC50 is 0.00404 µM (active).

Turning to `O=S(=O)(F)C(F)(F)C(F)(F)C(F)(F)C(F)(F)F`, the molecule was classed as inactive.

As to `Brc1ccc(Oc2c(Br)cc(Br)cc2Br)c(Br)c1`, the molecule was classed as inactive.

For `O=C1C[C@@H]2OCC=C3CN4CC[C@]56c7ccccc7N1[C@H]5[C@H]2[C@H]3C[C@H]46`, the molecule was called inactive.

In the case of `OCCN(CCO)CCO`, the molecule was classed as inactive.

For the molecule `Cc1cc(Cl)ccc1OCCCC(=O)O`, the result was inactive.

For the molecule `CCCCOP(=O)(CCCC)OCCCC`, the molecule was called inactive.

As to `C1CCC(C2CCCCC2)CC1`, the molecule was classed as inactive.

For `CCCCCCCCCCCCOS(=O)(=O)O`, the call was inactive.

In the case of `CCC[CH2][Sn]([CH2]CCC)([CH2]CCC)[CH2]CCC`, the AC50 is 0.866 µM (active).

In the case of `Cc1cc(SCc2sc(-c3ccc(C(F)(F)F)c(F)c3)nc2C)ccc1OCC(=O)O`, the molecule was classed as inactive.

Consider `CCCCCCCCCCCCCCC(Br)C(=O)O` (stereo not given), for which the AC50 was 26.7 µM (active).

In the case of `Oc1cc(Cl)c(Cl)cc1Cl`, the outcome was inactive.

Consider `C=CC(=O)[O][Sn]([CH2]CCC)([CH2]CCC)[CH2]CCC`, for which the concentration at half-maximal activity (AC50) is 0.00177 µM (active).

Consider `CCOC(=O)OC1=C(c2cc(C)ccc2C)C(=O)NC12CCC(OC)CC2` (stereo not given), for which the outcome was inactive.

As to `O=C(O)COc1ccc(Cl)cc1`, the result was inactive.

With `CN(C)[C@@H]1C(=O)C(C(N)=O)=C(O)[C@@]2(O)C(=O)C3=C(O)c4c(O)ccc(Cl)c4[C@@](C)(O)[C@H]3C[C@@H]12`, the molecule was called inactive.

Turning to `Cc1cc(C(C)(C)c2ccc(O)c(C)c2)ccc1O`, the outcome was inactive.

Take `O=C1C=CC(=O)c2ccccc21`: the molecule was called inactive.

As to `O=C(O)c1cc(I)cc(I)c1I`, the molecule was classed as inactive.

For `COP(=S)(OC)Oc1cc(Cl)c(I)cc1Cl`, the result was inactive.

As to `O=C/C(Cl)=C(/Cl)C(=O)O`, the molecule was called inactive.

Take `ClCCCCl`: the molecule was called inactive.

As to `Oc1cccc(-c2ccccc2)c1`, the molecule was called inactive.

In the case of `CC[N+](CC)(CC)CC`, the molecule was classed as inactive.

Take `COCCl`: the molecule was called inactive.

Take `Nc1cccnc1`: the outcome was inactive.

Take `Nc1ccc(Br)cc1`: the result was inactive.

For `CCCCN(CCCC)C(=S)S`, the molecule was classed as inactive.

`CCCCCCCCCCCCN(C)C`: the result was inactive.

As for `N#CCCC(Br)(C#N)CBr` (stereo not given), the result was inactive.

`Nc1ccc(-c2ccccc2)cc1`: the call was inactive.
